Common to all, as to parameters: scale not given: direction of the effect not stated beside the values
Assay [1] concerns the target Protein translocase subunit SecA (Escherichia coli (strain K12)) (UniProt P10408). Nature of the assay: Assay to Identify E. coli SecA ATPase Inhibitors. The settings on record: 30 µM. The assay is classed as functional.
Assay [2] addresses T1, Ubiquitin-activating enzyme e1, putative (Leishmania donovani (strain BPK282A1)) (UniProt E9BSI1).
T1 sequence (whole entry): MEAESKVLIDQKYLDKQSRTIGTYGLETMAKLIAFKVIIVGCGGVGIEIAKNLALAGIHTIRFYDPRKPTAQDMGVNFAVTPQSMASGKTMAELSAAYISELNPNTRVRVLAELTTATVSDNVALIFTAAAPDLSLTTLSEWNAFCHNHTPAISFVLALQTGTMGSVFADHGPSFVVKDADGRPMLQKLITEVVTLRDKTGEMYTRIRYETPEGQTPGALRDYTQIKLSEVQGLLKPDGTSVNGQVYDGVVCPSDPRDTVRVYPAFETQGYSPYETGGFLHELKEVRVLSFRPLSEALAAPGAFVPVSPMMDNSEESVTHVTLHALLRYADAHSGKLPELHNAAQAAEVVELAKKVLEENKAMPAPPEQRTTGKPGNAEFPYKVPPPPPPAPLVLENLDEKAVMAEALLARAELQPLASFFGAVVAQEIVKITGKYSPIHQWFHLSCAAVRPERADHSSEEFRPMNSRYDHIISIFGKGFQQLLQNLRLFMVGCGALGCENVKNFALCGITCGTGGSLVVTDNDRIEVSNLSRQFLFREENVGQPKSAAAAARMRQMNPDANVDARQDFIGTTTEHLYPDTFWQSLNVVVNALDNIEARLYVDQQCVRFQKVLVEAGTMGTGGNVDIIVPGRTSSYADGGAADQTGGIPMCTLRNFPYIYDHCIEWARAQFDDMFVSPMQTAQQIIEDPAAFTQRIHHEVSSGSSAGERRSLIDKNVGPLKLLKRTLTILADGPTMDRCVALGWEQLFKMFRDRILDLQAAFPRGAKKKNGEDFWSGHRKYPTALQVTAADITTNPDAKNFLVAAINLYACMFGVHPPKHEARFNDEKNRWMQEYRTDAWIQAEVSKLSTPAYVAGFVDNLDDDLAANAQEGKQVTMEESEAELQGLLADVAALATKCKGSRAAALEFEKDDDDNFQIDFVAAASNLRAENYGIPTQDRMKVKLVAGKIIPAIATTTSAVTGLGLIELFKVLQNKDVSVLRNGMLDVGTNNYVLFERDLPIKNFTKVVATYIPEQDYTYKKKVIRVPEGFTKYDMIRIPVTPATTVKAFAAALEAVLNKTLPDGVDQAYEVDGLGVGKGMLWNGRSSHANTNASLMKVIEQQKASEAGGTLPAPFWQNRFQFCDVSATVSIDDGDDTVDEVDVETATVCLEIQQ
Nature of the assay: Leishmania donovani Ubiquitin Activating Enzyme (LdE1). The assay is classed as functional. The settings on record: 30 µM.

The target in assay [3] is AMP-activated protein kinase, AMPK (Homo sapiens) (UniProt P54646+O43741+P54619+Q9UGJ0+Q9Y478+Q13131+Q9UGI9). Nature of the assay: AMP-dependent Kinase enzyme assay. An in vitro enzyme assay that detects ADP turnover that is directly proportional to AMPK activity. This uses naive AMPK that is activated during the assay with MK-8722. The settings on record: 30 µM. The assay is classed as functional.

In assay [4] the target is Sialic acid-binding Ig-like lectin 9 (Homo sapiens) (UniProt Q9Y336). Nature of the assay: Hs-Siglec9 ALPHAscreen SOP 20170721. The settings on record: 10 µM.
Sialic acid-binding Ig-like lectin 9 (Homo sapiens), sequence (Q9Y336 whole entry): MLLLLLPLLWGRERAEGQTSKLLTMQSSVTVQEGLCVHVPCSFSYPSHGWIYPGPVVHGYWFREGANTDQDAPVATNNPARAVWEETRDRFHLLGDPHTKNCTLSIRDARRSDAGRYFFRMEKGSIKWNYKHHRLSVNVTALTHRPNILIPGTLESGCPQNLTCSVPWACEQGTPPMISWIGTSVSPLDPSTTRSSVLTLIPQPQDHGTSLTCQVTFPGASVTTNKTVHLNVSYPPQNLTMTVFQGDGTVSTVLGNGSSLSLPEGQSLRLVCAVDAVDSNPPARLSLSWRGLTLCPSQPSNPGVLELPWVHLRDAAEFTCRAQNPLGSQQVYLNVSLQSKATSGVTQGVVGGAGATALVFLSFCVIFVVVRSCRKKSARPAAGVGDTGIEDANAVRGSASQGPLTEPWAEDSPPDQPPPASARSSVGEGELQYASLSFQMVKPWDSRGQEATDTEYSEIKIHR
Assay [5] concerns Trypanosoma cruzi. As to the kind of experiment: Trypanosoma cruzi phosphomannomutase and mannose-1-phosphate guanylyltransferase assay. The assay is classed as functional. The settings on record: 10 µM.
Assay [6] addresses T2, Arginase-2, mitochondrial (Homo sapiens) (UniProt P78540).
T2 sequence (whole entry): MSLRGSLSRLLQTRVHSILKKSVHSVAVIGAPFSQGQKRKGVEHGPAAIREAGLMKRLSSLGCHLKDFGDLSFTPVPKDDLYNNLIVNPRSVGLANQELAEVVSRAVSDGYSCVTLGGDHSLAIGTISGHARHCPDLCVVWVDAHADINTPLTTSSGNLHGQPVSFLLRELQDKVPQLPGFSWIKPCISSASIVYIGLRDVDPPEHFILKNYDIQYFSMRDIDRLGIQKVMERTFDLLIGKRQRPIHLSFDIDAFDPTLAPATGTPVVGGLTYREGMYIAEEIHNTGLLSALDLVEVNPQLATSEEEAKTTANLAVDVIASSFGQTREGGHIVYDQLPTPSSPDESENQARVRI
As to the kind of experiment: in vitro enzyme assay to detect the production of urea directly proportional to the activity of Arginase II. Further: in the data most compounds retested in dose-response had high values. The assay is classed as functional. Particulars: 33.3 µM.

Assay [7] has as its target T3, Proteasome subunit beta (Trypanosoma cruzi) (UniProt O96673).
T3 sequence (whole entry): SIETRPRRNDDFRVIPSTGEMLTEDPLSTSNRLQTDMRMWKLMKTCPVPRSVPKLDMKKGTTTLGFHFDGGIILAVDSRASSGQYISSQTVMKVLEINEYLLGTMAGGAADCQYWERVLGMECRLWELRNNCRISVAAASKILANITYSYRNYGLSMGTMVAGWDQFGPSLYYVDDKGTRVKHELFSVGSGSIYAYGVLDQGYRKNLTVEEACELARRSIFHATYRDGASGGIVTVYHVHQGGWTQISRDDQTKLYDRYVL
Nature of the assay: Trypanosoma cruzi proteasome chymotrypsin-like activity (TcProtChymo) assay. Further: in the data most compounds retested in dose-response had high values. The assay is classed as functional. The settings on record: 9.37 µM.

The species entered for assay [8] is Homo sapiens. Nature of the assay: To identify inhibition of the IFN signalling (Jak-Stat) pathway via expression of an eGFP reporter gene under the control of an IFN-stimulated response element (ISRE) containing MxA promoter. The assay is classed as functional. Particulars: 30 µM.
Assay [9] concerns the target T4, Tyrosyl-tRNA synthetase, putative (Trypanosoma cruzi (strain CL Brener)) (UniProt Q4DSP6).
T4 sequence (whole entry): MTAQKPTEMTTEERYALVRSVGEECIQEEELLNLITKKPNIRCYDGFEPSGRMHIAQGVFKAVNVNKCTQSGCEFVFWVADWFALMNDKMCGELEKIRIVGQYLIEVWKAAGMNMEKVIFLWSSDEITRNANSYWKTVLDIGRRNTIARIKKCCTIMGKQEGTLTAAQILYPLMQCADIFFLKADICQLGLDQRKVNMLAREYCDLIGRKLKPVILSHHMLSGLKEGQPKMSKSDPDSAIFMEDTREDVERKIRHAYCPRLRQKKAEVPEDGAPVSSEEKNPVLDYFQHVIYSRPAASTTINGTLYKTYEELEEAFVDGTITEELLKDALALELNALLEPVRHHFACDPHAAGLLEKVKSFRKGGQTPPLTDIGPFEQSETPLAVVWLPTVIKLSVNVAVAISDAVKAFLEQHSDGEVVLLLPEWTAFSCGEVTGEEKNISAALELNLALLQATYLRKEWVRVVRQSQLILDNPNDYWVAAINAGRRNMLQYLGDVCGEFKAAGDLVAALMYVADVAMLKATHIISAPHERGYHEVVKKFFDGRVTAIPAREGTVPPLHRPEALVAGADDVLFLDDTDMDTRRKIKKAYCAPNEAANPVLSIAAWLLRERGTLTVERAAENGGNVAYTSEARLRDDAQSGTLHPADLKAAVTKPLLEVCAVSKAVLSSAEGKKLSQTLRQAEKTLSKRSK
Nature of the assay: Trypanosoma cruzi tyrosyl tRNA synthetase (TcYRS) _High Tyrosine SOP. Further: in the data most compounds retested in dose-response had high values. The assay is classed as functional. Particulars: 30 µM.

The target in assay [10] is T4, Tyrosyl-tRNA synthetase, putative (Trypanosoma cruzi (strain CL Brener)). Nature of the assay: Trypanosoma cruzi tyrosyl tRNA synthetase (TcYRS) SOP. The assay is classed as functional. Particulars: 30 µM.
Assay [11] addresses Chromo domain-containing protein 1 (Saccharomyces cerevisiae (strain ATCC 204508 / S288c) (Baker's yeast)) (UniProt P32657). Nature of the assay: ScCHD-1 Enzyme Inhibition Assay. Further: in the data most compounds retested in dose-response had high values. The assay is classed as functional. Particulars: 30 µM.

For some of these results: Results with a measured potency or affinity are listed apart.

Chromo domain-containing protein 1 (Saccharomyces cerevisiae (strain ATCC 204508 / S288c) (Baker's yeast)), sequence (P32657 whole entry, the tested form may be a part): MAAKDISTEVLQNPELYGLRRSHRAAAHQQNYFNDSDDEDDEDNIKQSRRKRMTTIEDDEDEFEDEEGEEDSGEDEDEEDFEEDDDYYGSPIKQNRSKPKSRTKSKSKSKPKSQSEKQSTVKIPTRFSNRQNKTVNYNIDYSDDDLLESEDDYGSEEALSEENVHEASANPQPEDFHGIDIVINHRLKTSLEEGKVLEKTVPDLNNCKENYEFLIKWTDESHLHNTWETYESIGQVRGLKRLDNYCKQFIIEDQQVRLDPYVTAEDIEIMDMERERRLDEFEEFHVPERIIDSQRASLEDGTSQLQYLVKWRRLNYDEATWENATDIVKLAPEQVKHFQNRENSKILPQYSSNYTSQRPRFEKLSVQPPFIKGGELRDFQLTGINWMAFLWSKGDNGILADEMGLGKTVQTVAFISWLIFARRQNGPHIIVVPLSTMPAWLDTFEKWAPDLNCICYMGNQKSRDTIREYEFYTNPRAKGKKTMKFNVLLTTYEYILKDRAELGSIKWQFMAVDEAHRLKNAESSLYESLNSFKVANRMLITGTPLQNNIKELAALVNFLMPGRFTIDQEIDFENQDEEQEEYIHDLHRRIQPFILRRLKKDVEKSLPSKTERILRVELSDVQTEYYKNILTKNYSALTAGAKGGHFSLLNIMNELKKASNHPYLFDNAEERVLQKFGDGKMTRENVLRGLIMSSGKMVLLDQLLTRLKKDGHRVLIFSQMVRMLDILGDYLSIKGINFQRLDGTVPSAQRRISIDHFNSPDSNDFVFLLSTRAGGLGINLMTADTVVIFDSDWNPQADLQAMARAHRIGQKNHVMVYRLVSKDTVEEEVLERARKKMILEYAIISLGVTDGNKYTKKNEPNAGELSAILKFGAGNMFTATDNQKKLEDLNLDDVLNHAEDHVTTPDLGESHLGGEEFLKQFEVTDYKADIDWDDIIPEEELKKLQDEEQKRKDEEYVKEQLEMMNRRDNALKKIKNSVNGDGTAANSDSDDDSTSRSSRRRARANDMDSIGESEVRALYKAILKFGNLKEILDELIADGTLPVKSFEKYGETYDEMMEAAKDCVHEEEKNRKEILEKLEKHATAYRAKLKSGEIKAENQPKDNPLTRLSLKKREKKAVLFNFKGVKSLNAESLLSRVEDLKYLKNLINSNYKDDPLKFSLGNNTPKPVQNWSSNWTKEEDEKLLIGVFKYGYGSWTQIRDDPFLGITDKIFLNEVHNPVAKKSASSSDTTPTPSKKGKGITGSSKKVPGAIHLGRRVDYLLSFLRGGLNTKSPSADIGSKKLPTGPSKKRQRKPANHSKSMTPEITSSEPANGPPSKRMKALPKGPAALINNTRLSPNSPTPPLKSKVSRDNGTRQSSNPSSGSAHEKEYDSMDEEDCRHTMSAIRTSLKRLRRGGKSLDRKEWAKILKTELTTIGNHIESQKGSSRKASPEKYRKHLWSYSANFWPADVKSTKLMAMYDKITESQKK
Protein translocase subunit SecA (Escherichia coli (strain K12)), sequence (P10408 whole entry): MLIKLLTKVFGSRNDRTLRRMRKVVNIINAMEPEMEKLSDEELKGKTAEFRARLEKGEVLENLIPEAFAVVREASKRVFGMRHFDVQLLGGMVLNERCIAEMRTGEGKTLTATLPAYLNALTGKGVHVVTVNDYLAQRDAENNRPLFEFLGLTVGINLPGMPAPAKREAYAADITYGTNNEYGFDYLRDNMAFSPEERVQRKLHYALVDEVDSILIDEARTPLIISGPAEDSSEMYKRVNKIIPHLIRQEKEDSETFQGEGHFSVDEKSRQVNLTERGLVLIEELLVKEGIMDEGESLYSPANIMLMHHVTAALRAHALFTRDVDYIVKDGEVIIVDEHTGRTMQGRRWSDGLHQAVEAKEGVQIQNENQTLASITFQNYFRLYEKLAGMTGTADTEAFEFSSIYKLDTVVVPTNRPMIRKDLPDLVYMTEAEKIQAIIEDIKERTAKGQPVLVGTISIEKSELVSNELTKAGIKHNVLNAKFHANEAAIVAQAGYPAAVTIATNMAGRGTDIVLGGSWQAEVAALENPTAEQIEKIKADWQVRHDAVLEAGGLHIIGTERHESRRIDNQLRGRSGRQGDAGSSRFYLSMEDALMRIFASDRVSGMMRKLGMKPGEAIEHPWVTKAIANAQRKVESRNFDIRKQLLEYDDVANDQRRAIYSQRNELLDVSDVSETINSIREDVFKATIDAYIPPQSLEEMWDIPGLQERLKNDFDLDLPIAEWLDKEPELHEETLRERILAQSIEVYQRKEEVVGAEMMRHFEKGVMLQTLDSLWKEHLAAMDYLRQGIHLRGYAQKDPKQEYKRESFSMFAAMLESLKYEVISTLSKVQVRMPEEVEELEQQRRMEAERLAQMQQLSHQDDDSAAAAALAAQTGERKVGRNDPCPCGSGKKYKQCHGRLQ

On to `O=C(CN1CCc2ccccc21)Nc1ccc(OC(F)F)cc1`, for which the Percent Effect is -2% in [1]; 1.39% in assay [2]; 0.216% in [3]; 8.48% in assay [4]; -2.23% in assay [5]; 0.883% in [6]. The Percent Effect in assay [7] was 21.1%; in [8], 8.31%; in assay [9] it was 0%; in assay [10], -7.69%; in [11] it was 88.5%.
Regarding `CC1CN(C)CCN1C(=O)c1ccn(-c2cccc(Cl)c2)n1` (stereo unspecified), the Percent Effect in assay [1] was -4.4%; in assay [2], 5.2%; in assay [3], 3.41%; in assay [4], 8.46%; in assay [5] it was 3%; in assay [6], -4.98%. Besides, the Percent Effect in assay [7] was -5.91%; in assay [8], -0.574%; in assay [9] it was 2.91%; in [10] it was 9.76%; in assay [11], -7.43%.
In the case of `COc1ncccc1NC(=O)NCC(O)c1ccc(F)cc1F` (stereo unspecified), the Percent Effect in [1] is -1.59%; in [2], -6.33%; in assay [3], 2.46%; in [4], 1.59%; in [5], -3.79%; in [6], 5.38%. Also, the Percent Effect is 20.6% in assay [7]; 15.3% in assay [8]; 2.08% in assay [9]; 5.06% in assay [10]; -13.8% in assay [11].
With `O=C(Cc1c[nH]c2ccccc12)N1CCN(C(=O)c2ccoc2)CC1`, the Percent Effect in assay [1] was -2.06%; in assay [2] it was 13.2%; in assay [3], 1.95%; in assay [4], -3.58%; in assay [5], 0.487%; in [6] it was 14.2%. For the same compound, the Percent Effect in [7] was 12.9%; in [8] it was 21.1%; in assay [9], 7.45%; in assay [10], 18.2%; in assay [11], -2.68%.
As for `CC(C)c1nc(CN(C)CC2CCN(CCO)CC2)no1`, the Percent Effect in assay [1] was -2.78%; in assay [2], 0%; in assay [3], -3.56%; in [4], 0.371%; in assay [5], -1.35%; in assay [6] it was 2.86%. Further, the Percent Effect in [7] was 1.9%; in [8], 1.02%; in [9] it was 2.65%; in assay [10], 9.76%; in assay [11], -3.71%.
As to `CC(C)(C)OC(=O)N1CCN(C(=O)c2sccc2C2CC2)CC1`, the Percent Effect in [1] is -1.99%; in assay [2] it was 8.86%; in [3], 5.24%; in assay [4], 1.31%; in [5], -2.56%; in [6], 9.25%. The Percent Effect in assay [7] was 6.17%; in assay [8] it was -13.8%; in assay [9] it was 3.12%; in assay [10] it was 5.06%; in assay [11], -5.68%.
For the compound `OC1CCN(Cc2c(C3CCCNC3)[nH]c3ncccc23)CC1` (stereo unspecified), the Percent Effect in assay [1] was -5.49%; in assay [2], 12.2%; in assay [3], 11.9%; in assay [4] it was 5.12%; in assay [5], -5.93%; in assay [6] it was -3.94%. In addition, the Percent Effect in [7] is 8.42%; in [8], -1.37%; in [9], -5.38%; in [10], 9.09%; in assay [11], -6.12%.
On to `CCN(CCNC(=O)c1ccccc1OCCOC)C1CC1`, for which the Percent Effect in [1] is -1.14%; in [2] it was 21.5%; in [3], -0.982%; in [4], -8.11%; in assay [5], 0.513%; in [6], -4.52%. The Percent Effect in assay [7] is 17%; in assay [8] it was 14.4%; in assay [9], 3.12%; in assay [10] it was 17.7%; in assay [11] it was -34.3%.
As for `CCCn1nc2c(cc1=O)CN(CCS(C)(=O)=O)CC2`, the Percent Effect is -6.22% in assay [1]; -5.41% in assay [2]; -30.8% in assay [3]; 22.6% in assay [4]; 2.17% in assay [5]; -6.01% in assay [6]. Besides, the Percent Effect was 7.75% in [7]; 7.82% in [8]; 8.37% in assay [9]; 16.1% in assay [10]; -11.1% in assay [11].
On to `CCn1cnnc1C1CCN(C(=O)c2ccc(C(=O)OC)s2)CC1`, for which the Percent Effect is -6.84% in assay [1]; 10.4% in assay [2]; 4.62% in assay [3]; 9.21% in assay [4]; -4.87% in assay [5]; -0.356% in assay [6]. Moreover, the Percent Effect in [7] was 7.43%; in assay [8], -6.83%; in assay [9] it was 4.85%; in assay [10] it was 12.2%; in assay [11] it was -5.74%.
For the compound `COc1cc2ncn(CC(=O)NCCCN(C)C)c(=O)c2cc1OC`, the Percent Effect in [1] was -1.85%; in assay [2], 1.33%; in assay [3], -1.58%; in assay [4], 0.564%; in assay [5] it was -8.84%; in assay [6], -3.35%. Further, the Percent Effect in assay [7] was 7.76%; in assay [8], -4.68%; in [9], 4.23%; in assay [10] it was -53.9%; in [11], -7.79%.

These data come from ChEMBL document CHEMBL3988442, “University of Dundee, Small-Polar-MMV Screening Library” (2021).
